Experimental data as given in PubChem BioAssay AID1961 (Sanford-Burnham Center for Chemical Genomics, 2009).
About 140 (0.048%) of roughly 290,000 compounds were called active. This is one part of a sample in which actives are shown more often than they occur.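 The calls were made as follows: active = activation above 40% with more than 50 cells counted in the well; inconclusive = wells holding fewer than 50 cells, flagged as toxic or sparse; inactive = the rest.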

What was measured:
[1] = GPR55 agonists via beta-arrestin recruitment, primary screen, imaging, U2OS cells, beta-arrestin-GFP redistribution (AID 1961); conditions: measured here: cytotoxicity, cells analyzed, at 10 µM;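 also: U2OS osteosarcoma cells stably expressing GPR55 and beta-arrestin-GFP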;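 as to activation: plate controls were DMSO negative control for no effect and LPI positive control for full effect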
[2] = biological target: G-protein coupled receptor 55 (Homo sapiens) (UniProt Q9Y2T6); assay: as above; conditions: at 10 µM, stronger effect = higher value
Sequence of G-protein coupled receptor 55 (Homo sapiens) (Q9Y2T6 whole entry, looked up): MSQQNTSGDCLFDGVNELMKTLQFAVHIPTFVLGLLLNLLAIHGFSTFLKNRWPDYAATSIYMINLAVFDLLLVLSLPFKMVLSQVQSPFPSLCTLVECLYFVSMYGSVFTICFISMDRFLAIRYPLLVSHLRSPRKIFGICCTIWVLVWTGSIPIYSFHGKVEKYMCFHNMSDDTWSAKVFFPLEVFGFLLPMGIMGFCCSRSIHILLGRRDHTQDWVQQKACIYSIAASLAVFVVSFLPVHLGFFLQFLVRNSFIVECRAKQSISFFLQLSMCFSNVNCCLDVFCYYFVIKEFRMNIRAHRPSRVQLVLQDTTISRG

| SMILES | cell count [1] | activation [2] |
| --- | --- | --- |
| COc1cc(OC)cc(C(=O)N2CCN(c3ccccc3F)CC2)c1 | 328 cells | -0.2% (inactive) |
| CC(C)OCCCNC(=O)Cc1ccc(F)cc1 | 376 cells | -0.2% (inactive) |
| COc1cc2c3nnc(-c4ccc(F)cc4)c-3cn(Cc3ccccc3F)c2cc1OC | 274 cells | 76.7% (active) |
| COc1cc(/C=C/C(=O)Oc2coc(CSc3ncccn3)cc2=O)cc(OC)c1OC | 281 cells | -0.2% (inactive) |
| O=C(COC(=O)/C=C/c1cccc(Cl)c1)NCCc1ccc(Cl)cc1Cl | 315 cells | 0% (inactive) |
| COc1ccc(CN2C(=O)c3cccc4cccc(c34)C2=O)cc1 | 353 cells | -0.1% (inactive) |
| CSc1ccccc1OCc1cc(C(=O)N2CCc3sccc3C2)no1 | 327 cells | -0.2% (inactive) |
| COc1ccc(Nc2nc(Cl)c(C=O)s2)cc1 | 273 cells | 0.2% (inactive) |
| CCOC(=O)C(CSCC(=O)c1ccc(Cl)cc1Cl)NC(=O)OC(C)(C)C (stereo not drawn) | 359 cells | -0.1% (inactive) |
| Cc1cccc(N(CC(=O)Nc2c(C)n(C)n(-c3ccccc3)c2=O)S(C)(=O)=O)c1C | 361 cells | 0% (inactive) |
| O=c1oc2ccccc2c(NCc2ccc(Cl)cc2)c1[N+](=O)[O-] | 384 cells | -0.3% (inactive) |
| O=C(NCc1ccc(F)cc1)C(=O)NCC1OCCCN1S(=O)(=O)c1cccs1 (stereo not drawn) | 348 cells | -0.1% (inactive) |
| CC(C)N1CCC(NC(=O)Nc2ccc3c(c2)OCO3)CC1 | 361 cells | 0.1% (inactive) |
| Cc1ccc(CNC(=O)CCS(=O)(=O)c2ccc3c(c2)NC(=O)CO3)cc1 | 376 cells | -0.2% (inactive) |
| Cc1cc(C(F)(F)F)nc(SCCN2CCCCC2)c1C#N | 404 cells | -0.2% (inactive) |
| Cc1ccc(N(CC(=O)NC2CCCC2)C(=O)Cn2nnc(-c3ccccc3F)n2)cc1 | 388 cells | 0% (inactive) |
| CCC(=O)Nc1ccc(OC)cc1OC | 375 cells | -0.2% (inactive) |
| Cc1sc2nc(CSc3nc4ccccc4c(=O)n3CCCN3CCOCC3)[nH]c(=O)c2c1C | 341 cells | -0.1% (inactive) |
| O=C(OCc1cc(=O)n2c(n1)sc1ccccc12)c1ccc2c(=O)n3c(nc2c1)CCC3 | 323 cells | -0.1% (inactive) |
| CCCCSc1nnc2n(CCc3ccccc3)c(=O)c3c4c(sc3n12)COC(C)(C)C4 | 332 cells | 58% (active) |

| SMILES | cell count [1] | activation [2] |
| --- | --- | --- |
| COC(=O)c1cc(OC)c(OC)cc1NC(=O)CC1CCCCC1 | 320 cells | -0.2% (inactive) |
| CC(C)(C)NC(=O)COC(=O)c1cc(Br)ccc1Cl | 284 cells | -0.3% (inactive) |
| COc1ccc(Cl)cc1NC(=O)CSc1nnc(COc2ccccc2)n1C | 350 cells | 0.2% (inactive) |
| COc1ccc(C(=O)NCC(=O)N/N=C/c2cccnc2)cc1OC | 322 cells | -0.2% (inactive) |
| CCOc1ccc2nc(SCC(=O)N3CCCCCC3)c(C#N)cc2c1 | 334 cells | -0.1% (inactive) |
| CCCN1C(=O)/C(=C/c2c(NCCCOCC)nc3c(C)cccn3c2=O)SC1=S | 462 cells | 5.7% (inactive) |
| CCCN1C(=O)/C(=C2/C=Cc3ccccc3N2CC)SC1=S | 237 cells | -0.4% (inactive) |
| COc1ccc(CN2C(=O)c3ccccc3C2=O)cc1 | 379 cells | 0.6% (inactive) |
| COc1ccccc1Cc1noc(COc2cccc(C)c2C)n1 | 384 cells | -0.1% (inactive) |
| Cc1c(Cl)c(=O)oc2cc(OCC(=O)NCc3cccs3)ccc12 | 357 cells | 0% (inactive) |
| O=[N+]([O-])c1ccc(/C=C/C2=NN(c3ccccc3)C(c3ccco3)C2)cc1 (stereo not drawn) | 311 cells | 120% (active) |
| CCOc1ccccc1C(=O)Oc1ccc2ccc(=O)oc2c1 | 397 cells | 0.9% (inactive) |
| CCOc1ncccc1C(=O)Nc1ccc(-c2ccc3nnc(C)n3n2)cc1 | 265 cells | -0.2% (inactive) |
| CC(C)(C)NC(=O)CSc1nc(N)c(NC(=O)c2ccccc2F)c(=O)[nH]1 | 255 cells | 0% (inactive) |
| CCOc1ccc2nc(SCC(=O)N3c4ccccc4Sc4ccccc43)sc2c1 | 319 cells | 16.7% (inactive) |
| O=C(C1CCCN(S(=O)(=O)c2cccc3nsnc23)C1)N1CCCCCC1 (stereo not drawn) | 250 cells | 0.1% (inactive) |
| CCOC(=O)c1c(CN2CCN(CCO)CC2)n(-c2ccccc2)c2cc(Br)c(O)cc12 | 355 cells | 0.3% (inactive) |
| O=c1cnnc(SCc2ccc([N+](=O)[O-])cc2)[nH]1 | 243 cells | 0.2% (inactive) |
| O=C(O)c1cccc(CSc2nnc(-c3ccc(Cl)cc3)o2)c1 | 424 cells | 0.2% (inactive) |
| Cn1c(=O)c(C(=O)COC(=O)c2cc(-c3ccco3)nc3ccccc23)c(N)n(Cc2ccccc2)c1=O | 365 cells | 8.3% (inactive) |

| SMILES | cell count [1] | activation [2] |
| --- | --- | --- |
| CS(=O)(=O)N(CC(=O)NCCc1ccccc1)C1CCCCC1 | 388 cells | -0.1% (inactive) |
| Cc1nn2c(C(F)(F)F)c3c(nc2c1-c1ccccc1)CCC3 | 390 cells | 0.4% (inactive) |
| CC1=NNC(=O)/C1=C\c1cn(-c2ccccc2)nc1-c1ccccc1 | 396 cells | 68.5% (active) |
| Cc1ccc(NC(=S)Nc2ccc(S(=O)(=O)Nc3ncccn3)cc2)c(C)c1 | 327 cells | -0.2% (inactive) |
| CCOc1ccc(C=NCC(O)c2ccccc2)cc1 (stereo not drawn) | 365 cells | -0.1% (inactive) |
| COc1cc2c3nnc(-c4ccc(F)cc4)c-3cn(Cc3ccc(F)cc3)c2cc1OC | 348 cells | 16.9% (inactive) |
| COc1cccc(-c2nnc3n2N=C(c2cc(OC)ccc2OC)CS3)c1 | 449 cells | -0.1% (inactive) |
| CC(NC(=O)Cn1nc(C(F)(F)F)c2c1CCC2)c1ccccc1 (stereo not drawn) | 371 cells | -0.2% (inactive) |
| COc1cc(C2CC(c3ccccc3)=NN2c2ccccc2)ccc1OCC(=O)O (stereo not drawn) | 329 cells | 0.9% (inactive) |
| CCC1(C)Cc2c(sc3c2c(=O)n(C)c2nnc(SCCc4ccccc4)n32)CO1 (stereo not drawn) | 322 cells | -0.2% (inactive) |
| COc1ccc(CN2CCNC(=O)C2CC(=O)NC2CCC2)c(OC)c1 (stereo not drawn) | 341 cells | -0.1% (inactive) |
| CCOc1ccc2nc(Cl)sc2c1 | 247 cells | -0.1% (inactive) |
| O=C(C1=C[C@H](c2ccc(C(F)(F)F)cc2)C[C@H](OCc2ccc(CO)cc2)O1)N1CCOCC1 | 338 cells | 0.1% (inactive) |
| c1ccc(-c2noc(CN3CCOCC3)n2)cc1 | 407 cells | 0.2% (inactive) |
| COCCNC(=O)C(c1ccc(F)cc1)N(C(=O)CCC(=O)Nc1ccccn1)c1cccc(C)c1 (stereo not drawn) | 316 cells | -0.2% (inactive) |
| CCCCCCCCCCOC(=O)Cn1c(COc2cccc(C)c2)[n+](C)c2ccccc21 | 401 cells | 31.3% (inactive) |
| Cc1c(C2N3CC4(C)CN2CC(C)(C3)C4=O)c2ccccc2n1C (stereo not drawn) | 309 cells | 0.1% (inactive) |
| COc1ccc(NC(=O)Cn2c(CCC(=O)O)ccc2-c2ccccc2)cc1 | 413 cells | 0.2% (inactive) |
| CCOc1ccc(/C=N/NC(=O)C(C)N(c2ccc(OC)cc2)S(C)(=O)=O)cc1OCC (stereo not drawn) | 265 cells | 0.6% (inactive) |
